Reference: PubChem BioAssay AID449739 (Vanderbilt High Throughput Screening Facility, 2010)
The campaign covered roughly 100,000 compounds. About 4,200 (4.2%) were called active. Only a selection was taken, and actives are over-represented in it overall. A number with no mark means an inactive call.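 The calls were made as follows: active = single-dose well whose peak fluorescence ratio is a statistical outlier from its plate by either plate-standardised score or position-corrected B-score; inactive = the rest.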

These compounds were tested against Voltage-dependent T-type calcium channel subunit alpha-1H (Homo sapiens) (UniProt O95180) (assay: Cav3.2 calcium influx blockers – cell-based, Fluo-4 calcium fluorescence, FDSS, MLSMR library, primary screen (AID 449739)). Conditions: Cav3.2-expressing cells, at 10 µM, stronger effect = lower value.
Sequence of Voltage-dependent T-type calcium channel subunit alpha-1H (Homo sapiens) (O95180 whole entry, looked up): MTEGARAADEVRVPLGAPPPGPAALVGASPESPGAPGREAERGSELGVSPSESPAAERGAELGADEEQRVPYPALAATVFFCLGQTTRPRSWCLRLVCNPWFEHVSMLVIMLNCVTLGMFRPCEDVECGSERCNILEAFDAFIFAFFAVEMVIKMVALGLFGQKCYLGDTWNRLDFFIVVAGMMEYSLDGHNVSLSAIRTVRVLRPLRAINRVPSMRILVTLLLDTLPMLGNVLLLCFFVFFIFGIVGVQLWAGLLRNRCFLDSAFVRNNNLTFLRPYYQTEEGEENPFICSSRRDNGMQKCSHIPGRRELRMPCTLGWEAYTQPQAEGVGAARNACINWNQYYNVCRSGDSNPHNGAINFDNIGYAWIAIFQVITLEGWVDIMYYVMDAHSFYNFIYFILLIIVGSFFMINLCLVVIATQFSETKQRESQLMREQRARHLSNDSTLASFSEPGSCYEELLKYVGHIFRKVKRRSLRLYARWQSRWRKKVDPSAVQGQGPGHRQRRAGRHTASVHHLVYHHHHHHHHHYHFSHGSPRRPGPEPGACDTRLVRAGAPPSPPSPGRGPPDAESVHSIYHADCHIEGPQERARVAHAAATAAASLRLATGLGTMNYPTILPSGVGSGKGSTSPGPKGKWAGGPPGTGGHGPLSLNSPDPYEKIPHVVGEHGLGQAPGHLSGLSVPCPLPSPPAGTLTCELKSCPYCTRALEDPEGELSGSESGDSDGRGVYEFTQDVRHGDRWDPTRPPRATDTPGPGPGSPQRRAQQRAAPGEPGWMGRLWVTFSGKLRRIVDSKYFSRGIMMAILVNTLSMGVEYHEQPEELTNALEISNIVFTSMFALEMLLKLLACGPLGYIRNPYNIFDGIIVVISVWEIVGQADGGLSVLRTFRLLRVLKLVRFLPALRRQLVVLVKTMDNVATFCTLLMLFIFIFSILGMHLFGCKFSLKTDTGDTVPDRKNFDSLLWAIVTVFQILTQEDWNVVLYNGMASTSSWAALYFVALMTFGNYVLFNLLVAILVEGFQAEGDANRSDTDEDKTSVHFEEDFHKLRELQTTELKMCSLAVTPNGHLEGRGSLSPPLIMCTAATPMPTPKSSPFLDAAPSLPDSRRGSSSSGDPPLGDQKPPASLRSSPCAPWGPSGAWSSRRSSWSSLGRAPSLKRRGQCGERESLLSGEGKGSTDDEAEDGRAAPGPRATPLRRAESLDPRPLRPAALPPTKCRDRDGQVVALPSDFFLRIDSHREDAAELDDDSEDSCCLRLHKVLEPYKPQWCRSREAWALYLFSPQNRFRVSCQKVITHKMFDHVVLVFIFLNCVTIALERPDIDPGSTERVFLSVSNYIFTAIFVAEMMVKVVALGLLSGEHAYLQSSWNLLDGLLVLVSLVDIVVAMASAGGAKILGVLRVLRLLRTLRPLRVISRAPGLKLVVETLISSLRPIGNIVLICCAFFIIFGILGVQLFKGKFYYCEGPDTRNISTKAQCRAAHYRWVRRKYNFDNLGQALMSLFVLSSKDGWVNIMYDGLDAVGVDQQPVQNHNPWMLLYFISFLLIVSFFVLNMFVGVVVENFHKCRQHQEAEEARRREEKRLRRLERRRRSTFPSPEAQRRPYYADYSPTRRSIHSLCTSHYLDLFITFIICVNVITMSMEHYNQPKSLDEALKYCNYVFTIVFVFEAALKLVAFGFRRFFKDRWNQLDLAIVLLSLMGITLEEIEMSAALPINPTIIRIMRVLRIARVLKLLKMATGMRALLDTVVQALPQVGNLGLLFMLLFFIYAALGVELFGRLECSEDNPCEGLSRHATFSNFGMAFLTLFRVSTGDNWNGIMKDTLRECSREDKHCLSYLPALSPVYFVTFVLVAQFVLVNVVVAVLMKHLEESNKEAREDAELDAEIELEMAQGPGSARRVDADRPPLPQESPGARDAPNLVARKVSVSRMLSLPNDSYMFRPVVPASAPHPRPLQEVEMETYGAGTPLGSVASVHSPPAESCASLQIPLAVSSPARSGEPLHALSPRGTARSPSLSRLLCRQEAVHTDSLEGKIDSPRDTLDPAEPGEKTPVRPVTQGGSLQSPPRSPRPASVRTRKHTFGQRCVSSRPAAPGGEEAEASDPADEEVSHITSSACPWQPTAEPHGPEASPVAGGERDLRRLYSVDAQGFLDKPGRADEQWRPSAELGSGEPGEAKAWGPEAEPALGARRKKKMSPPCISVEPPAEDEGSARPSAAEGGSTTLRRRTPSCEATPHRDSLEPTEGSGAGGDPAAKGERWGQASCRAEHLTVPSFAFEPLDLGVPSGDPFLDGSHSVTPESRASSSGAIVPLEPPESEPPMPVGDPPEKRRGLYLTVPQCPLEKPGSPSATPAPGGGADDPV

Row | Compound | B-score
1 | O=C(O)CC(c1ccccc1)n1cnnn1 (configuration not stated) | 0.533
2 | CCC(=O)OCc1c(C(F)(F)F)nn(C)c1Oc1cccc(C(F)(F)F)c1 | -5.08 (active)
3 | COC(=O)CCCC1=CC2=CC(=O)C(C)(OC(=O)c3cccs3)C(=O)C2=CN1c1cccc(C#N)c1 (configuration not stated) | 0.181
4 | CCCCOc1ccc(C(=O)NCc2ccco2)cc1 | -0.276
5 | CCOC(=O)C1C(=O)NCC1c1ccccc1 (configuration not stated) | 0.378
6 | c1cnc(Nc2nc(-c3ccc4ccccc4c3)cs2)nc1 | 0.515
7 | Cc1cc([N+](=O)[O-])ccc1NCc1cccc([N+](=O)[O-])c1 | 0.0686
8 | CCOc1ccc(NC(=O)CC2C(=O)N(c3ccccc3)C(=O)N2CCOC)cc1 (configuration not stated) | 0.221
9 | Cc1cccc(OCCCC(=O)Nc2ccc(S(=O)(=O)N3CCCC3)cc2)c1 | -4.11
10 | CCC(=O)Nc1cccc(C2=NOC3(C2)C[C@@H](C(N)=O)N(C(=O)c2cc([N+](=O)[O-])cc([N+](=O)[O-])c2C)C3)c1 (some centres not stated) | 0.296
11 | CCCc1nc2ccccc2c(=O)n1NC(=O)c1c(O)c2ccccc2[nH]c1=O | -3.3 (active)
12 | C=C(C)C(=O)Nc1cccc(C2=NOC3(C2)C[C@H](C(N)=O)N(C(=O)C(c2ccccc2)c2ccccc2)C3)c1 (some centres not stated) | -0.703
13 | Cc1ccc(-c2csc(NC(=O)c3cccs3)n2)cc1 | -1.5
14 | CCN(CC)C(=O)CC(c1ccc2c(c1)OCO2)c1c(OC)cc(OC)c2c(-c3ccccc3)cc(=O)oc12 (configuration not stated) | -1.45
15 | COc1ccccc1NC(=O)CSc1nnc(Cn2nnc(-c3ccccc3)n2)n1-c1ccccc1 | -7.2 (active)
16 | CCN(CC)S(=O)(=O)c1ccc(N(C)Cc2ccc(C(F)(F)F)cc2)nc1 | -5.7 (active)

Row | Compound | B-score
17 | C/C=C(\C)C(=O)NCCN1C2=NC[C@H](Cc3ccc(O)cc3)N2C[C@@H]1Cc1ccc(OC)cc1 | -0.0234
18 | CCN(CC)C(=O)CN(c1cccc(OC)c1)S(=O)(=O)c1ccc(C)cc1 | 0.247
19 | CCOc1ccc(-c2nnn(CC(=O)N3CCN(c4ccc(F)cc4)CC3)n2)cc1OCC | 0.122
20 | CCCCC(=O)N/N=C(\C)CC(=O)Nc1cc(Cl)ccc1OC | -2.17
21 | COc1cc(OC)c(/C=N/NC(=O)c2ccc([N+](=O)[O-])cc2)cc1Br | -0.234
22 | Cc1cccc(NC(=S)Nc2ccc(Br)cc2)c1 | -1.14
23 | CC1(C)S[C@@H]2[C@H](NC(=O)COc3ccccc3)C(=O)N2C1C(=O)OCc1ccccc1 (some centres not stated) | -1.43
24 | COc1ccc(C2/C=C\CN(CC(C)C)CC(=O)N2Cc2ccc(F)cc2)cc1 (configuration not stated) | -0.399
25 | O=C(O)c1cnn2c(C(F)(F)F)cc(-c3ccccc3)nc12 | 1.18
26 | CC(C)Oc1ccc(CCc2n[nH]c(=S)n2Cc2ccccc2)cc1 | -1.48
27 | O=C(O)C1CC=CCC1C(=O)Nc1ccccc1C(=O)N1CCN(c2ccccc2)CC1 (configuration not stated) | 0.0959
28 | O=c1c2ccccc2nc(N/N=C/c2ccccc2)n1O | -5.17 (active)
29 | Cc1cnc(NC(=O)CSc2nnc(-c3ccc(Cl)cc3Cl)n2N)s1 | -4.55 (active)
30 | Cc1ccc(C(=O)NCCNS(=O)(=O)c2ccccc2)cc1 | 0.965
31 | CN1CC(c2ccccc2)C2(COc3ccccc3C2=O)C12C(=O)Nc1ccccc12 (configuration not stated) | -2.68
32 | O=C(CCCn1c(SCC(=O)c2ccc(F)cc2)nc2ccccc2c1=O)NCc1ccco1 | -2.82
